# Results as given in paper PMC4336329 (PLoS ONE, 2015).
# Among all 310,000 compounds or so, about 14,000 (4.5%) showed an effect of 50% or more. The effect is printed as a negative number. The list comes from a sample in which strong results are over-represented; it also holds similar structures and randomly drawn compounds.
# Molecular target: human ether-à-go-go-related gene (hERG) potassium channel (human, UniProt Q12809)
# Test: primary screen, population patch clamp on CHO cells stably expressing hERG; higher = less effect of the substance
# 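Further: peak tail current of the secondary pulse compared with the same well before compound.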
# human ether-à-go-go-related gene (hERG) potassium channel, sequence (Q12809 whole entry, looked up): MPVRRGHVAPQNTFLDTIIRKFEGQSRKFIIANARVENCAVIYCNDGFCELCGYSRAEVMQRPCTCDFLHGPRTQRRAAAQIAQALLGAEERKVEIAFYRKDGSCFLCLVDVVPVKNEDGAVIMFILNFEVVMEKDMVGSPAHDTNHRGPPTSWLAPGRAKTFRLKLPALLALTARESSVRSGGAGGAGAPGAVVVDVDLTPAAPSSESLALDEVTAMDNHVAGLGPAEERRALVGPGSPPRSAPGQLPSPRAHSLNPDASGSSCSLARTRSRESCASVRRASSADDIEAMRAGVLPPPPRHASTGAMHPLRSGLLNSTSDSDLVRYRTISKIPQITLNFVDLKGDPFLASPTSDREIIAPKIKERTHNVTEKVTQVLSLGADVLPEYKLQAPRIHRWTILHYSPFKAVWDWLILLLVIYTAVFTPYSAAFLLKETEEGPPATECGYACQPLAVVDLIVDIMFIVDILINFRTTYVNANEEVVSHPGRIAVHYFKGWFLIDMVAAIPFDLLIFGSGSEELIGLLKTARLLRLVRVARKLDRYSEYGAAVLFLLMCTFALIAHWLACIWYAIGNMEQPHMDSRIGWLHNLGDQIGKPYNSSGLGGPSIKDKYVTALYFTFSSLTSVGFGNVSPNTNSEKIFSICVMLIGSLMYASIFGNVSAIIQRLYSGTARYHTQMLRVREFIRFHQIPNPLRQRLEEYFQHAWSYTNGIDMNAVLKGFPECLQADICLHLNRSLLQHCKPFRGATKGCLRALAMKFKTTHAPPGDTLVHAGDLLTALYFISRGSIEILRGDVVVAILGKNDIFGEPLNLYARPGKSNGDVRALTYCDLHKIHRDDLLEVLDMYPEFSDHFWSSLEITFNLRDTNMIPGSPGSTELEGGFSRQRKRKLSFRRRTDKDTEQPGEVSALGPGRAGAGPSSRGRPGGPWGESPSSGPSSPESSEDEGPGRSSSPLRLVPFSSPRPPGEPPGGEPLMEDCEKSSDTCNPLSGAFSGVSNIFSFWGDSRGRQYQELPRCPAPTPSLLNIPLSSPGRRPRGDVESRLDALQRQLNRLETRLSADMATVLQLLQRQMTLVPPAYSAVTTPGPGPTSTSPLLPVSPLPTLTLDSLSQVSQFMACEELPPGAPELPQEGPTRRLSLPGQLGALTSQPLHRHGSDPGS
row,Compound,"hERG current change (%, negative = inhibition) at 10uM [%]"
1,O=C(NCC(c1ccco1)N1CCc2ccccc21)c1ccc([N+](=O)[O-])cc1 (stereo not shown),-18.3
2,CCC(=O)N1CCc2cc(S(=O)(=O)CCC(=O)NCCc3ccc(OC)c(OC)c3)ccc21,-0.229
3,CCOC(=O)C1CCCN(C(=O)c2sc3nc(-c4ccc(OC)cc4)cn3c2C)C1 (stereo not shown),-55.4
4,c1ccc(C2(c3ccccc3)OCC(Cn3cncn3)O2)cc1 (stereo not shown),-0.819
5,COCCn1cnc2c1c(=O)n(CC(=O)OCC(=O)NCC(F)(F)F)c(=O)n2Cc1ccccc1,4.6
6,Cc1ccc2c(c1)sc(-c1ccc(N(C)C)cc1)[n+]2C.[I-],-60
7,COCCCN(Cc1cccs1)S(=O)(=O)c1c[nH]c(C(=O)OC)c1,-8.01
8,O=C(CNC(=O)c1ccco1)NCC(=O)OCc1cccc(C(=O)Oc2ccccc2)c1,-3.88
9,Cc1cc(S(=O)(=O)Nc2ccc(N(C)C)cc2)c(C)s1,0.71
10,O=C(CSc1nc2c(sc3ccccc32)c(=O)n1CCO)NCC1CCCO1 (stereo not shown),-3.42
11,Cc1ccnc(SCc2cc(=O)c(OC(=O)c3ccc(S(=O)(=O)N(C)C)cc3)co2)n1,-36.4
12,Cc1ccc(CCNC(=O)c2ccc3nc4ccc(Cl)cc4c(=O)n3c2)cc1,20.4
13,COCC(C)N1CCC(Oc2ccc(C(=O)N3CCCC3)cc2)CC1 (stereo not shown),5.11
14,COc1ccc(OCC(=O)N2CCN(C/C=C/c3ccccc3)CC2)cc1,-58.8
15,O=C(Nc1ccnn1C1CCN(C2CCCC2)CC1)c1ccccc1Cl,-45
16,COc1ccc(CN2C(=O)c3oc4ccccc4c(=O)c3C2c2ccc(O)c(OC)c2)cc1 (stereo not shown),4.88
17,Cc1cc(NC(=O)c2cc([N+](=O)[O-])ccc2Cl)no1,8.65
18,COc1ccc(C)cc1Cn1c(S(C)(=O)=O)nc2ccccc21,-9.64
19,CCOC(=O)c1c(NC(=O)c2ccco2)sc2c1CCCCC2,9.58
20,Cc1ccc(C(=O)c2ccccc2C(=O)OCC(=O)NC(C)(C)C)cc1,-0.829
21,O=Cc1ccc2noc(-c3ccc(Cl)cc3)c2c1,-1.22

row,Compound,"hERG current change (%, negative = inhibition) at 10uM [%]"
1,CCOC(=O)c1[nH]c2ccccc2c1NC(=O)COC,-4.53
2,CCNc1nc(NCC)n2c(SCC(=O)Nc3ccccc3Cl)nnc2n1,11
3,COc1ccc2cc(CN(Cc3ccco3)Cc3nnnn3C3CCCCC3)c(=O)[nH]c2c1,-19.4
4,CCOC(=O)COn1c(=O)c(-c2ccc(Cl)cc2)[n+]([O-])c2ccccc21,-4.24
5,O=C(c1ccccc1O)N1CCOCC1,3.51
6,C=Cc1ccc2c(c1)OCCOCCOCCOCCOCCO2,-71.2
7,Cc1cc2c(c(=O)n1CCN(C)C)C(c1ccc(Br)cc1)C(C#N)=C(N)O2 (stereo not shown),-58.5
8,O=C(OCC1CC(c2ccccc2)=NO1)c1ccc(Cl)cc1 (stereo not shown),18.6
9,CCN(CC)CCNC(=O)c1cc2ccccc2nc1Cl,43.4
10,CC(=O)c1sc(NC(=O)CCS(=O)(=O)c2ccccc2)nc1C,8.51
11,NC(=O)Cc1ccc(C(=O)c2ccccc2)s1,7.3
12,Cc1ccc(C(=O)NCc2ccco2)cc1S(=O)(=O)Nc1cccc(C)c1C,-32.2
13,COC(=O)c1ccc(COC(=O)CNC(=O)c2ccco2)cc1,17.3
14,CC(c1ccccc1)N(CCC(c1ccccc1)C1CCOC(C)(C)C1)C(=O)c1ccco1 (stereo not shown),-22.2
15,Cc1ccc(NC(=O)CN2CCN(CCN=CC3=C(O)CC(c4ccccc4)CC3=O)CC2)cc1 (stereo not shown),-67.4
16,Cn1cc(CNCc2cn[nH]c2-c2ccc(F)cc2)c(-c2ccc3c(c2)OCCO3)n1,-21.6
17,COC(=O)c1ccc(N2CCN(S(=O)(=O)c3ccccc3)CC2)c([N+](=O)[O-])c1,-14.1
18,COc1ccc(S(=O)(=O)N2CCOC23CCN(S(=O)(=O)c2ccccc2)CC3)cc1,8.72
19,COc1ccc(S(=O)(=O)N2CCC(N3CCN(c4ccccc4)CC3)CC2)cc1,-8.52
20,COc1ccc(NC(=O)CN(Cc2ccccc2)Cc2ccccc2)cc1S(N)(=O)=O,-36.7
21,Cc1cccn2c(=O)c3cc(C(=O)NCc4cccnc4)c(=N)n(C(C)C)c3nc12,-69.4

row,Compound,"hERG current change (%, negative = inhibition) at 10uM [%]"
1,O=C(NCCCN1CCCC1=O)c1ccccc1NS(=O)(=O)c1ccc(Br)cc1,1.59
2,O=C(COC(=O)CNS(=O)(=O)c1ccc(F)c(F)c1F)NC1CCCC1,4.16
3,Cc1ccc(N(CC(O)CN2CCCCC2)S(=O)(=O)c2ccccc2[N+](=O)[O-])cc1 (stereo not shown),-70.9
4,N#Cc1ccccc1OCC(=O)NNC(=O)c1ccncc1,9.65
5,CCCCCCCNC(=O)C1(CC2CC(c3ccc(Cl)cc3)=NO2)CCN(C(=O)C2CCCC2)CC1 (stereo not shown),-55.8
6,COc1ccc(C(=O)N2CCN(c3c(C)cccc3C)CC2)cc1OC,-68.8
7,Cc1csc(CN(C)C(=O)CC2C(=O)NCCN2Cc2ccc(F)c(F)c2)n1 (stereo not shown),6.02
8,O=C(NCc1n[nH]c(=S)n1-c1ccc(Cl)c(Cl)c1)c1ccc(S(=O)(=O)N2CCOCC2)cc1,14.5
9,O=C(c1ccco1)N1CCN(C(=O)C2CC(c3ccc(F)cc3)=NO2)CC1 (stereo not shown),-72.5
10,O=C(CN1C(=O)/C(=C\c2ccc(C(F)(F)F)cc2)Sc2ccccc21)NCc1ccco1,-5.39
11,CC(C)(C)C1CCC(=NNC(=O)CN(c2ccccc2)S(=O)(=O)c2ccccc2[N+](=O)[O-])CC1 (stereo not shown),6.69
12,COc1ccccc1CNCc1cc(OC)c(OC)cc1OC,-10.3
13,COc1ccccc1NC(=O)CSC1=NCCN1.Cl,36.3
14,CCC(Sc1nnc(-c2ccc(C)c(Cl)c2)n1CC)C(=O)Nc1nccs1 (stereo not shown),-20.6
15,Cc1ccc(OCCNC(=O)C2CC(=O)N(c3ccc(C)cc3)C2)cc1 (stereo not shown),-4.5
16,O=C(Nc1ccc(-c2noc(-c3cccs3)n2)cc1)c1cccnc1,-3.79
17,Cc1c(NC(=O)C(C)OC(=O)CNC(=O)c2ccc(C(C)(C)C)cc2)c(=O)n(-c2ccccc2)n1C (stereo not shown),13.2
18,Cc1ccc(NC(=O)C2Oc3ccccc3OC2C)cc1 (stereo not shown),8.68
19,COc1ccc(OC)c(N2C(=O)NC(=O)C(CCc3ccncc3)(CCc3ccncc3)C2=O)c1,-41.2
